Where “and” joins values, the source holds several entries; their conditions need not be identical. Equal values may be shown once. Compounds without any hit were thinned out: in the full panel of roughly 79,000, 15% have a hit. Calls of active or inactive are those of the source. Rule as the data show it: active = growth inhibition above about 70%; inactive = the rest.
Assay: NCI Yeast Anticancer Drug Screen. Data for the mec2-1 strain (AID 157)
Conditions: S. cerevisiae mec2-1 strain, hits give high values; at 50.0 µM unless noted
Summary of the method: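 mec2-1 yeast strain, carrying an alteration in DNA damage repair or cell cycle control, was exposed to compounds; growth inhibition was measured relative to vehicle-treated controls.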
For `O=C(C1=CCCCC1)c1ccc(-c2ccccc2)cc1`, the growth inhibition was 11.2% (inactive).
In the case of `COc1ccc(C=O)c(Cl)c1OC`, the growth inhibition was 14.4% (inactive).
For `CS(=O)(=O)OCC1OC(n2ncc(=O)[nH]c2=O)C(O)C1O` (stereo not given), the growth inhibition was 13.7% (inactive).
In the case of `Cc1ccc(C(C)C)c(Oc2cc(C)ccc2C(C)C)c1`, the growth inhibition was 7.1% (inactive).
For `CC(C)(C)C1CCC2c3c([nH]c4ccccc34)C3C(=O)N(c4cc(Br)cc(Br)c4)C(=O)C3C2C1` (stereo not given), the growth inhibition was 9.15% (inactive).
In the case of `O=C(O)CCCn1nnc2c(=O)[nH][nH]c(=O)c21`, the growth inhibition was 5.65% (inactive).
For `Cc1cc(NC(=O)C(=O)Cc2nc3ccccc3s2)ccc1Cl`, the growth inhibition was 12.7% (inactive).
In the case of `O=c1/c(=C/c2ccccc2[N+](=O)[O-])sc2nc3ccccc3n12`, the growth inhibition was -21.4% (inactive).
In the case of `O=P(CSCCO)(c1ccccc1)c1ccccc1`, the growth inhibition was -21.9% (inactive).
For `COc1cccc(/C=C/c2cnc3ccccc3n2)c1OC`, the growth inhibition was 13.8% (inactive).
For `Cc1cccc(C(=O)NNC(=O)C(=O)NNC(=O)c2cccc(C)c2)c1`, the growth inhibition was 43.6% (inactive).
In the case of `CN=Nc1c(O)[nH]c2ccc(C)cc12`, the growth inhibition was 0.2% (inactive).
In the case of `CCOC(=O)c1cn[nH]c1C`, the growth inhibition was -0.9% (inactive).
In the case of `[N-]=[N+]=Nc1c2c(nc3ccccc13)CCCC2`, the growth inhibition was -10.2% (inactive).
In the case of `NC(=O)c1ccc(-c2csc(=S)[nH]2)s1`, the growth inhibition was -9.7% (inactive).
With `Nn1nnc2ccccc21` the growth inhibition was 24.8% (inactive).
For `Cn1c2ccccc2c(=O)c2[nH]c3ccccc3c21`, the growth inhibition was 78.5% (active).
In the case of `CCCCCCCCCCCCCCCCCC(=O)N1CCN(C(=O)CCCCCCCCCCCCCCCCC)C1`, the growth inhibition was -18.3% (inactive).
In the case of `CN1C(=O)n2c(nc3ccccc32)C(Cl)(Cl)C1=O`, the growth inhibition was 10.3% (inactive).
In the case of `CCOC(=O)c1c(C)cc(=O)oc1C`, the growth inhibition was 7.55% (inactive) and -1.6% (inactive).
With `CC(=O)COC(=O)c1ccccc1` the growth inhibition was 3.5% (inactive).
For `Cc1cc2ccccc2c(N=Cc2cc(Br)cc(Br)c2O)c1C#N`, the growth inhibition was 87.5% (active).
In the case of `CC1CCCC(CC(=O)O)(CC(=O)O)C1` (stereo not given), the growth inhibition was -33.6% (inactive).
With `c1ccc2c(c1)C(=NCCCN1CCCCCCC1)c1cccn1-2` the growth inhibition was 9.95% (inactive).
In the case of `[CH3][Sn]([CH3])([S]P(=S)(c1ccccc1)c1ccccc1)[S]P(=S)(c1ccccc1)c1ccccc1`, the growth inhibition was 31.7% (inactive).
For `Cc1ccc(Nc2nc(N)nc3c2ncn3C2OC(CO)C(O)C2O)cc1` (stereo not given), the growth inhibition was 2.6% (inactive).
In the case of `CCOc1ccc(N=Nc2c(O)n(-c3ccc(Cl)cc3)c(=S)n(-c3ccccc3)c2=O)cc1`, the growth inhibition was 2.5% (inactive).
For `Oc1cccnc1Cl`, the growth inhibition was -13.7% (inactive).
For `CCCNCCC`, the growth inhibition was -5.4% (inactive).
With `COC(=O)CC1(C(=O)OC)NC(=O)c2cc(OC)c(Cl)cc2N1` (stereo not given) the growth inhibition was 7.6% (inactive).
With `COc1cc(OC)c(-c2cc(=O)c3c(OC)c(OC)c(OC)c(OC)c3o2)cc1OC` the growth inhibition was -3.8% (inactive).
For `OC1(c2cccnc2)c2ccccc2Oc2ccccc21`, the growth inhibition was 7.25% (inactive).
With `CCCCCP(=O)(O)O.[Cu+2]` the growth inhibition was -39.6% (inactive).
With `N#CCNC(=O)Cc1ccccc1` the growth inhibition was -10.2% (inactive).
In the case of `CC1=C(C(=O)CC(=O)C(=O)Nc2ccc(Cl)cc2C)Sc2ccccc2N1`, the growth inhibition was 3.25% (inactive).
For `CC(C)(C)OC(=O)NCC(=O)OC/C=C/c1ccccc1`, the growth inhibition was 1.3% (inactive).
In the case of `COC(=O)/C=C/c1cccnc1`, the growth inhibition was -28.6% (inactive).
For `O=C1C=CC(=O)N1c1ccnc(N2C(=O)C=CC2=O)c1`, the growth inhibition was -1.55% (inactive).
For `CCCCCCCCCCCC`, the growth inhibition was 25.4% (inactive).
With `CC1=CC(=O)[C@@H](O)[C@@]2(C)C1C[C@H]1OC(=O)[C@H](C/C=C(/C)C(C)C)[C@H]3C(C)C(O)C4(O)OC[C@@]31C42` (stereo not given in full) the growth inhibition was 77.9% (active).

Reference: PubChem BioAssay (NCI)
